The target of the test is T1, PINX1 (UniProt Q96BK5).
T1 sequence (whole entry): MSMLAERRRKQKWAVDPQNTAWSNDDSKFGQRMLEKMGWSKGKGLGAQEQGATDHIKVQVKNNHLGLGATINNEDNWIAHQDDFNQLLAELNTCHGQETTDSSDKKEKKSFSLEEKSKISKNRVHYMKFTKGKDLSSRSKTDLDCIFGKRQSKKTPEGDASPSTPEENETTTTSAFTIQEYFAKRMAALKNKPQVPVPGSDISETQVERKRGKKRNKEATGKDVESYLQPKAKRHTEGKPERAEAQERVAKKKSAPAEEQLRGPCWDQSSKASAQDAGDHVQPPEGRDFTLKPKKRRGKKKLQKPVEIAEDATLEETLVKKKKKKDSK
The experiment in a line: NP40-soluble protein abundance relative to vehicle (solubility fold change) (ratio); higher = more soluble protein in presence of GTP. As to the method: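 Solubility proteome profiling in Jurkat crude lysate. Lysate was treated with Mg-GTP (0.1-10 mM) for 10 min at room temperature and 3 min at 37 °C, then solubilised with 0.8% NP40 and benzonase, followed by ultracentrifugation. Proteins were quantified by TMT10 LC-MS/MS; the value is the NP40-soluble abundance relative to the NP40-processed vehicle, from 3 independent experiments.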

Our source for the NP40-soluble protein abundance values is the supplement of paper PMC6411743.

± gives the standard deviation of the averaged measurements. Of roughly 5,400 targets only a part is listed; those with the largest changes were picked by preference.

Regarding `Nc1nc2c(ncn2[C@@H]2O[C@H](COP(=O)(O)OP(=O)(O)OP(=O)(O)O)[C@@H](O)[C@H]2O)c(=O)[nH]1` [guanosine triphosphate], the NP40-soluble protein abundance is, setting by setting: (concentration: 0.1mM) 1.22 ± 0.065; (concentration: 0.5mM) 1.28 ± 0.074; (concentration: 1mM) 1.45 ± 0.033; (concentration: 2mM) 1.64 ± 0.093; (concentration: 4mM) 1.96 ± 0.15; (concentration: 6mM) 2.01 ± 0.21. For the same compound, the NP40-soluble protein abundance reads like this: (concentration: 8mM) 2.36 ± 0.13; (concentration: 10mM) 2.62 ± 0.26.
